Only a selection was taken, and hits are over-represented in it overall.
Shiga inhibitor – Shiga toxin inhibition; Vero cells, Shiga toxin protein synthesis inhibition reporter; inhibition, % at 38.7 µM; 290,000 compounds, 9.2% hits; in the data active = inhibition mostly above about 28%, no sharp cut-off; inactive = mostly below about 43%; also: 0% is about no effect
AmpC no deterg – inhibitors of E. coli AmpC beta-lactamase without detergent. P00811. Potency, µM (top dose mostly 57.1 µM), for inactives: at the highest dose activity change, negative = inhibition, actives largely listed as inhibitors. 330,000 compounds, 0.52% hits. AmpC nitrocefin hydrolysis, absorbance 480 nm, 0.0001% Triton;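 also: potency is read from the fitted curve at half-maximal effect; plate controls were no compound for no effect and no enzyme for full effect; nearly all actives have a fitted effect of over 20% in size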
Target sequence (P00811 whole entry, looked up): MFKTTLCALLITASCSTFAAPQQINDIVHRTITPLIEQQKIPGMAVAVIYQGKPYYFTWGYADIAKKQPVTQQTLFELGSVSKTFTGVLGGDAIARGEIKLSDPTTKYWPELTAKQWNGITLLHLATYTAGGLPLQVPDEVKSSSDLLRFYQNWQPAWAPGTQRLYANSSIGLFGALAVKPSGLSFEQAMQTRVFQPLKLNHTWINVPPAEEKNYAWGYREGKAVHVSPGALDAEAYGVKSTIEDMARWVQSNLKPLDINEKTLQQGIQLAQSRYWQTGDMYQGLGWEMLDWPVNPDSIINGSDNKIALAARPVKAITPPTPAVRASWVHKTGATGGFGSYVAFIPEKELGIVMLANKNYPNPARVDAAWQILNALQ
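AmpC (5.3 nM in the dispensed reagent) in 20 mM phosphate pH 7.0 with 0.01% (detergent screen) or 0.0001% Triton X-100 was preincubated with compounds for 15 min at room temperature. Nitrocefin was then added from an 800 uM solution, and hydrolysis was followed at 480 nm.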
AMA1-RON2 inh – AMA1-RON2 (P. falciparum) interaction inhibition; AlphaScreen AMA1-biotinylated RON2 peptide binding; Potency, µM (top dose mostly 58.2 µM), without a hit: at the highest dose activity change, negative = inhibition, usual class: inhibitors; 360,000 compounds, 0.2% hits;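 also: potency is read from the fitted curve at half-maximal effect; 0% = vehicle wells and -100% = peptide control; nearly all actives have a fitted effect of over 45% in size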
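AMA1 (3D7) with his tag at 25 nM final met compounds first, then biotinylated RON2 peptide at 25 nM; detection used donor plus acceptor beads, 10 µg/mL apiece, read by AlphaScreen after 30 min at room temperature.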
CHX counter – counter-screen hit for Shiga toxin inhibitors, cycloheximide; 300,000 compounds, 12% hits; max response, %; cell reporter, cycloheximide protein synthesis inhibition counterscreen; AID 2314; in the data active = max response mostly above about 13%, no sharp cut-off; inactive = mostly below about 14%; also: read at 38.3 µM for the half of the compounds with a filed dose; 0% is about no effect
SARS PLpro yeast – inhibitors of SARS-CoV papain-like protease in yeast. S. cerevisiae expressing SARS-CoV PLpro, growth rescue. Potency, µM (top dose mostly 32.9 µM), inactives show at the top dose activity, positive = growth rescue, hits mostly activators. 330,000 compounds, 0.19% hits. AID 485353; calls by dose curve; also: potency is read from the fitted curve at half-maximal effect; 0% is about no effect; nearly all actives have a fitted effect of over 55% in size
AmpC detergent – AmpC beta-lactamase inhibition with detergent present. P00811. AmpC hydrolysis of nitrocefin, absorbance 480 nm, 0.01% Triton. 370,000 compounds, 0.041% hits. Potency, µM (series often up to 114 µM), without a hit: at the highest dose activity change, negative = inhibition, usual class: inhibitors. AID 485294;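 also: potency is read from the fitted curve at half-maximal effect; 0% = no-compound wells and -100% = no-enzyme wells; nearly all actives have a fitted effect of over 25% in size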
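AmpC (5.3 nM in the dispensed reagent) in 20 mM phosphate pH 7.0 with 0.01% (detergent screen) or 0.0001% Triton X-100 was preincubated with compounds for 15 min at room temperature. Nitrocefin was then added from an 800 uM solution, and hydrolysis was followed at 480 nm.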
* = called active by the depositor; u = inconclusive; x = not tested or not shown; + = active, no number; [ ] = another dose, or the depositor's remark. Unless noted, calls follow the shape of the dose curve; as a rule, active = well fitted curve in the direction sought with a large enough effect; inconclusive = small, poorly fitted or top-dose-only effect, or another doubt; inactive = no such curve, though single readings can be large; an effect the other way counts as inactive or inconclusive.

SMILES	Shiga inhibitor	AmpC no deterg	AMA1-RON2 inh	CHX counter	SARS PLpro yeast	AmpC detergent
CCc1ccc(N(C(=O)c2ccco2)C(C(=O)NC2CCCC2)c2ccco2)cc1 (centres undefined)	x	x	-8%	x	x	x
O=S(=O)(Nc1ncccn1)c1ccc(NC(=S)NCCc2ccc(Cl)cc2)cc1	-6	-44%	1%	-3	1%	-3%
Cc1cc(-c2nc3ccccc3s2)ccc1N	x	x	13%	x	x	x
Cc1ccccc1NC(=O)c1cc(=O)c2ccccc2o1	30	-18%	-1%	16	1%	5%
O=C(c1cc2cc(Cl)ccc2oc1=O)N1CCOCC1	-2	-1%	-7%	-3	1%	u
CC1CCC/C(=N\NC(=O)Nc2ccccc2)C1 (centres undefined)	53*	-30%	31%	27*	-2%	-4%
CC(=O)c1c(C)[nH]c(C(=O)Nc2ccc3c(c2)OCCO3)c1C	99*	-38%	10%	38*	-8%	-9%
CCCn1nc(NC(=O)C2CCCO2)c2cc3cc(C)ccc3nc21 (centres undefined)	1	44%	1.1µM*	0	-17%	5%
COc1ccc(/C=N\NC(=O)c2ccccc2Cl)cc1COc1c(F)c(F)c(F)c(F)c1F	16	-28%	15%	15	u	u
Cc1occc1C(=O)NNC(=O)Nc1ccc(Cl)c(Cl)c1	22	-38%	85%	13*	19%	u
Oc1ccc(C2C(c3ccccc3)=NN=C(c3ccc(Cl)cc3)N2O)c(O)c1 (centres undefined)	-1	25µM*	6%	2	13%	u
CO[C@H]1CC=C2CCN3CCC4=C(CC(=O)OC4)[C@]23C1	3	4%	1%	3	x	u
COc1ccc(Cc2nnc(NC(=O)c3cccc([N+](=O)[O-])c3)s2)cc1	32	-26%	-10%[11.6 µM]	23*	1%	-3%
Cc1ccnc2nc(C(=O)NCc3cccs3)nn12	10	x	-3%	2	x	-2%
O=S(=O)(Cc1ccccc1)NCC1CCCN(Cc2ccc(F)c(F)c2)C1 (centres undefined)	-10	-5%	-20%	0	0%	1%
CCOC(=O)CN1CC23C=CC(O2)C(C(=O)Nc2ccc4c(c2)OCO4)C3C1=O (centres undefined)	19	-29%	6%	12	2%	u
CN1C(=O)C2(OCC(CO)([N+](=O)[O-])CO2)c2ccccc21 (centres undefined)	51*	-8%	25%	14*	-1%	-2%
C/C(=N\Nc1ccc(Cl)c(C(=O)O)c1)c1cc2ccccc2o1	+	-24%	-1%	80*	-6%	3%
CCC(=O)N/C(=N/c1nc(C)cc(C)n1)Nc1ccccc1	-12	-5%	-11%	5	3%	-4%
Cc1ccc2c(CC(=O)Nc3ccc(N4CCN(C)CC4)cc3C)coc2c1	47	42%	-10%	18*	-1%	-6%
Cc1ccc(C2CC(=O)Nc3c2ccc2ccccc32)cc1[N+](=O)[O-] (centres undefined)	-12	-26%	-21%	-7	17%	-3%
O=C(Cn1cc2c(n1)CCCC2)Nc1ccccc1Cl	16	u	-7%	-2	-1%	u
COc1ccccc1NC(=S)Nc1ccccc1F	16	-9%	3%	9	-5%	2%
O=C(O)CCNc1ccc2c(c1)OCCO2	73*	-2%	-2%	42*	24%	7%
Cc1cc(=O)[nH]c(NCc2ccc(Cl)cc2)n1	11	-37%	-8%	4	3%	-1%
O=C(Nc1ccccc1)OC1CC2CC1C1CCCC21 (centres undefined)	94*	-26%	18%	51*	-5%	-7%
O=C(COc1ccccc1Br)Nc1ccc2c(c1)OCCCO2	66*	-4%	2%	47*	-23%	-1%
CCCCC(=O)NC(c1cccc([N+](=O)[O-])c1)c1ccc2cccnc2c1O (centres undefined)	x	x	31%	x	x	x

Compound activity as filed in PubChem BioAssay.
